Results reported in PubChem BioAssay AID686978 (National Center for Advancing Translational Sciences (NCATS), 2013).
The whole screen tested about 420,000 compounds, of which about 64,000 (15%) were called active. Not shown: some 27% with an inconclusive outcome. Calls come from the whole dose curve; as a rule, active = well fitted inhibition curve with a large enough effect; inconclusive = small, poorly fitted or top-dose-only effect; inactive = flat fitted curve, though single readings scatter. Only a sample is shown. Entries that show only a call come without a potency.

Experiment: qHTS for Inhibitors of human tyrosyl-DNA phosphodiesterase 1 (TDP1): qHTS in cells in absence of CPT; note: nearly all actives have a fitted effect of over 55% in size
Details: DT40 Tdp1-/- hTDP1 cells, no CPT, ATP luminescence, 48 h; activity change, negative = growth inhibition: at 46.2 µM (top of the series)
Method in brief: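 Chicken DT40 Tdp1-/- cells stably complemented with human TDP1 were seeded at 400 cells/well with DMSO in place of 20 nM camptothecin. After compound pinning, cells grew at least 48 hr at 37 °C; viability read by CellTiter-Glo luminescence.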
Potency is the fitted concentration of half-maximal effect.

SMILES | Potency
COc1cccc(CNC(=O)C(NS(=O)(=O)c2ccc3nc(C)sc3c2)C(C)C)c1 (stereo unspecified) | inactive
O=C(NCc1ccc(Cl)cc1)NCc1ccc(Cl)cc1 | inactive
COc1cc2nc(Cl)nc(NCCO)c2cc1OC | inactive
Cc1ccc(S(=O)(=O)NCCC(=O)NCc2ccc(Cl)cc2)cc1C | inactive
COc1ccc(-n2c(C)csc2=S)cc1 | inactive
O=S(=O)(c1cccc(-c2cn3ccccc3n2)c1)N1CCCC1 | inactive
Cc1ccc(/C=N\n2c(-c3ccccc3)n[nH]c2=S)s1 | inactive
O=C1C[C@H]2C=CCc3cccc(c32)CN1Cc1ccccc1 | 20 µM (active)
Cc1nc(N)sc1-c1ccccc1 | inactive
Cc1ccc(S(=O)(=O)N(C)C)cc1NC(=O)C(C)OC(=O)c1ccc2ccccc2n1 (stereo unspecified) | inactive
Cc1nn(C)cc1C(=O)c1ccccc1 | inactive
Cc1ccc(CN2CCCOCCS2(=O)=O)cc1 | inactive
COc1ccc(NC(=O)C(c2ccccc2)N2Cc3ccccc3C2=O)cc1 (stereo unspecified) | inactive
CCCCc1nnc(NC(=O)CSc2nc(C)cc(=O)[nH]2)s1 | inactive
O=C(COc1ccccc1O)NC1CCCC1 | inactive
COc1ccc2c(c1)CCC/C2=N\OC(=O)c1ccccc1F | inactive
COc1cccc(N(CC(=O)NCCSc2ccccn2)S(C)(=O)=O)c1 | inactive
CCC(C(=O)Nc1cccc(-c2nc3cccnc3s2)c1C)c1ccccc1 (stereo unspecified) | 20.6 µM (active)
COc1cc(OC)c(C(=O)NNC(=O)c2ccccc2-n2cccc2)cc1OC | inactive
Cc1cccc(CNC(=O)c2cnn(-c3nccc(-c4ccccc4F)n3)c2C2CC2)n1 | inactive
Cc1noc(C)c1CCC(=O)N1CCCC(CO)(Cc2ccccc2)C1 (stereo unspecified) | inactive
COc1cc(OC)c(-n2c(C)cc(C=O)c2C)cc1Cl | inactive

SMILES | Potency
CCOC(=O)Cc1csc(SCC(=O)Nc2ccc(C)cc2F)n1 | 14.6 µM (active)
Nc1nnc(SCC(=O)NCC(=O)Nc2ccc(F)c(F)c2F)s1 | inactive
COC(=O)[C@H](CCSC)NC(=O)Nc1ccc(OC)cc1 | inactive
CCOC(=O)C(Cc1ccccc1)NC(=O)CCc1c(C)nc2c(c(C)nn2-c2ccc(C)c(C)c2)c1C (stereo unspecified) | inactive
N/C(=N\c1nc2ccccc2o1)NC(=O)C(Cc1ccccc1)N1C(=O)c2ccccc2C1=O (stereo unspecified) | inactive
Cc1nn(-c2ccccc2)c(CC(C)(C)C(=O)O)c1C(=O)O | inactive
O=C(COC(=O)c1ccncc1)c1ccccc1 | inactive
COc1ccc(/C=N/NC(=O)Nc2ccc3nsnc3c2)c(OC)c1 | inactive
O=c1c(CCc2ccccc2)nc2cnc(N3CCNCC3)nc2n1Cc1cccs1 | inactive
COc1cc2[nH]c(=S)n(CCN3CCCCC3C)c(=O)c2cc1OC (stereo unspecified) | inactive
COc1cc(C(=O)NCCS(=O)(=O)N2CCN(c3ccccc3)CC2)cc(OC)c1OC | 20.6 µM (active)
Cc1ccc(Oc2nc3ccccc3n3c(C)nnc23)cc1 | inactive
CCOc1ccc2[nH]c(=O)c(CN(Cc3nnnn3CCc3ccccc3)CC3CCCO3)cc2c1 (stereo unspecified) | 14.6 µM (active)
CCCS(=O)(=O)N1CCN(C(=O)c2cccs2)CC1 | inactive
CCN(CC)CCNC(=O)CCCCCn1c(=O)[nH]c2cc(C(=O)OC)ccc2c1=O | inactive
CCOC(=O)c1c(NC(=O)CSc2nccc(=O)[nH]2)sc(C)c1C | inactive
CC(C)c1nc2cc(C(=O)NC(C)c3cnn(C)c3)ccc2o1 (stereo unspecified) | inactive
CC(=O)NCC(=O)NC1CCCc2c1cnn2-c1ccccc1F (stereo unspecified) | inactive
CCc1ccc(N2CC(C(=O)NC3=NCCS3)CC2=O)cc1 (stereo unspecified) | inactive
COC(=O)c1ccc(/C=C2/C(=O)Oc3ccccc32)cc1 | inactive
CN/C(=C\[N+](=O)[O-])NCCSCc1csc(CN(C)C)n1 | inactive
CC(C)=CCc1ccc(O)c(=O)cc1C(C)C | 20.6 µM (active)

SMILES | Potency
O=C(Nc1ccccc1)c1ccco1 | inactive
Cc1cc(Nc2ccccc2)n(C(=O)c2ccc(N)cc2)n1 | inactive
CN1C(C)(C)CC(NC(=O)CCC(=O)NC2CC(C)(C)N(C)C(C)(C)C2)CC1(C)C | inactive
C/C(CC(=O)NC(C)(C)C)=N\NC(=O)c1ccco1 | inactive
CCCc1c(C(=O)Nc2ccc(F)cc2)cnn1-c1ccccc1 | 14.6 µM (active)
Cc1nc(-c2ccc(F)cc2)c(CC(=O)Nc2cccc(S(=O)(=O)N3CCOCC3)c2)s1 | inactive
Cc1ccc2nsnc2c1NC(=O)c1ccccc1[N+](=O)[O-] | inactive
O=C(CCl)Nc1cccc(CP(=O)(c2ccccc2)c2ccccc2)c1 | 2.59 µM (active)
O=C1c2ccccc2C(=O)N1c1ccccc1S(=O)C(F)(F)F (stereo unspecified) | inactive
COc1ccccc1N1CCN(C(=O)c2ccc(S(=O)(=O)N3CCCCC3)cc2)CC1 | 25.9 µM (active)
Cc1nc(N2CCN(c3ccccn3)CC2)c2c(C)c(C(=O)Nc3ccc(F)cc3)sc2n1 | 20.6 µM (active)
CCc1cccc(-n2nnc(-c3nsc(NC(=O)c4ccc(C)cc4)n3)c2C)c1 | 8.2 µM (active)
CC(=O)c1c(OCC(=O)N(C)C2CCCCC2)ccc2c(C)cc(=O)oc12 | inactive
CC(=O)Oc1ccc(C(=O)Nc2nccs2)cc1 | inactive
CC(=O)c1ccc(NC(=O)c2sc3nc4n(c(=O)c3c2C)CCCCC4)cc1 | 13 µM (active)
CC(C)C(NC(=O)c1cccc(S(=O)(=O)N2CCOCC2)c1)C(=O)NCCc1ccccn1 (stereo unspecified) | inactive
CCOc1cc(C2C(C(=O)OC)=CN(C3CCCC3)C=C2C(=O)OC)cc(Br)c1O | inactive
O=C(NNC(=O)C(O)c1ccccc1)NC1CCCCC1 (stereo unspecified) | inactive
O=C(CN1CCc2cc3c(cc2C1)OCCCO3)Nc1ccccc1 | 25.9 µM (active)
Cc1ccc(S(=O)(=O)N2CCC(C(=O)N[C@@H](C)C(=O)NCc3ccco3)CC2)cc1 | inactive
CC(C)(C)c1nnc(N/N=C/c2ccc(O)cc2)n(N)c1=O | inactive
NC(=O)C(Cc1ccccc1)NC(=O)C12CC3CC(CC(C3)C1)C2 (stereo unspecified) | inactive

SMILES | Potency
CCCc1ccc(OCC(O)CN2CCN(C(=O)OCC)CC2)cc1 (stereo unspecified) | inactive
COC(=O)Nc1ccc(S(=O)(=O)N2CCN(CCN3C(=O)C4C5C=CC(C5)C4C3=O)CC2)cc1 (stereo unspecified) | inactive
COc1cc(/C=N/n2c(C)n[nH]c2=S)ccc1OCc1ccccc1 | inactive
O=C(Nc1ccc(-c2ccc3nncn3n2)cc1)C1CCCCC1 | 16.4 µM (active)
COC(=O)C1=NN(c2ccccc2)C2C(=O)N(c3ccccc3OC)C(=O)C12 (stereo unspecified) | inactive
Oc1ccccc1/C=N/n1c(-c2cccs2)n[nH]c1=S | inactive
O=C(COC(=O)/C=C/c1cccs1)NC1CCCCC1 | inactive
CCOC(=O)C1CCN(c2ncnc3c2c(-c2ccccc2)cn3-c2ccc(C)cc2)CC1 | 18.4 µM (active)
O=C(Nc1cccc(F)c1)c1cc(-c2ccco2)nc2ccccc12 | inactive
O=C(c1csnn1)N1CCC[C@@]2(CCN(Cc3nccs3)C2)C1 | inactive
CN(C)CCCNC(=O)c1ccc2[nH]c3ccccc3c2c1 | inactive
S=C(NCCc1ccccc1)N1CCCCC1 | inactive
Cc1ccc(C23CC4CC(CC(C(=O)NCC(=O)O)(C4)C2)C3)cc1 | inactive
Cc1ccc(NC(=O)COC(=O)C2C3CC4OC(=O)C2C4C3)cc1Cl (stereo unspecified) | inactive
COc1cc(Cl)c(C)cc1NC(=O)CSc1nnc(CN2CCCC2)o1 | inactive
COc1ccc(-c2cn[nH]c2-c2ccc(OC)cc2)cc1 | inactive
CCOC(=O)[C@H]1[C@H]2COc3cc(OC)ccc3[C@@H]2N2C(=O)N(c3ccc(Br)cc3)C(=O)[C@@]12C | 18.4 µM (active)
Cc1ccc(-c2ccc(CN3C(C(C)C)C(=O)N(Cc4cn(CCC5OCCO5)nn4)CCS3(=O)=O)cc2)cc1 (stereo unspecified) | 7.31 µM (active)
NNC(=O)C1CC(O)CN1S(=O)(=O)c1ccc(Cl)cc1 (stereo unspecified) | inactive
CCOC(=O)c1ccc(NC(=O)CCn2c(=O)oc3ccccc32)cc1 | inactive
CCCOc1ccc(Cn2c(O)cc(=O)[nH]c2=O)cc1 | inactive
COc1ccc(OCCCn2c(C)nc3cc(C)c(C)cc32)cc1 | 10.3 µM (active)

SMILES | Potency
Cc1c(S(=O)(=O)N2CC(C)CC(C)C2)c(=O)n(C)c(=O)n1C (stereo unspecified) | inactive
Nc1cc(=O)nc(SCc2ccccc2)n1Cc1ccco1 | inactive
COc1ccc(CCNC(=O)c2ccc(NC(=O)CC3SC(N4CCCCC4)=NC3=O)cc2)cc1OC (stereo unspecified) | inactive
CCc1ccc(-c2cc3c(=O)n(CC(=O)NCCCN4CCN(Cc5ccccc5)CC4)nc(C)n3n2)cc1 | 16.4 µM (active)
CCCc1nc2c(c(=O)c3ccccc3n2C)c(=O)n1C1CCCCCC1 | 16.4 µM (active)
COC(=O)CCCCC1=CCC2C(=O)C=C(O)C2C1 (stereo unspecified) | inactive
O=C(Nc1nnc(-c2ccccc2F)s1)c1ccccc1F | inactive
CC(=O)NCCn1c(SCC(=O)Nc2ccc(C)cc2)nc2ccccc2c1=O | inactive
COc1ccccc1C(=O)NC(CCSC)C(=O)NNC(=O)c1ccccc1C (stereo unspecified) | inactive
Cn1c(NN)nc2sc3c(c2c1=O)CCC3 | 29.1 µM (active)
Cc1ccc(/C=C/C(=O)O)cc1S(=O)(=O)N1CCC(Cc2ccccc2)CC1 | inactive
COC(C[C@H](O)CC(=O)[C@@H](C)OCc1ccccc1)OC | inactive
CCNCCC(=O)N1c2ccccc2Sc2ccc(NC(=O)OCC)cc21 | 13 µM (active)
NC(=O)c1ccsc1NC(=O)COC(=O)COc1ccc(C=O)cc1 | inactive
O=C1CCN(C(=O)Nc2ccccc2)N1 | inactive
COc1ccccc1CNC(=O)COC(=O)CNS(=O)(=O)c1ccc(NC(C)=O)cc1 | inactive
O=C(COC(=O)Cc1ccc([N+](=O)[O-])cc1)NC1CCCCCC1 | inactive
CCNC(=O)C1(C)CCCN1C(=O)c1ccc(N(C)C)cc1 (stereo unspecified) | inactive
